Reference: the supplement of paper PMC7366291
Where a name gives a salt, the structure may show the parent alone. ± gives the standard deviation of the averaged measurements.

These compounds were tested on Danio rerio Tg(wt1b:EGFP) embryo, pronephros (assay: glomerular width (mean of left and right), fold change vs DMSO control; higher = wider glomerulus). Conditions: 25 µM; exposure: 24-48 hpf.
Outline: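 Dechorionated Tg(wt1b:EGFP) zebrafish embryos were exposed to 25 μM compound in 0.5% DMSO, HEPES-buffered E3 with 0.003% PTU, from 24 to 48 hpf at 28.5°C. Pronephroi were imaged dorsally in agarose-filled 96-well plates (470 nm, 10 z-slices). On maximum projections, 16 reference points were set manually in Fiji and a macro computed distances and angles. Values more than 2 SD from the feature mean were excluded. Each feature is a fold change relative to the mean of same-day DMSO controls.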
Compound C[N+]1(C)CCC(OC(=O)C(O)(c2ccccc2)C2CCCC2)C1 (configuration not stated) [Glycopyrrolate] has a glomerular width of 1.02 ± 0.055.
CCCCC1C(=O)N(c2ccccc2)N(c2ccc(O)cc2)C1=O (configuration not stated) [Oxyphenbutazone] was tested, and the glomerular width was 0.983 ± 0.027.
In the case of CCCCOc1ccc(C(=O)CCN2CCCCC2)cc1 [Dyclonine hydrochloride], the glomerular width is reported as 1.02 ± 0.071.
Cc1cn([C@H]2C[C@H](N=[N+]=[N-])[C@@H](CO)O2)c(=O)[nH]c1=O [Zidovudine, AZT] was tested, and the glomerular width was 1.06 ± 0.08.
For COC(=O)Nc1nc2cc(C(=O)c3ccc(F)cc3)ccc2[nH]1 [Flubendazol], the glomerular width was 0.934 ± 0.034.
Cc1cc(CC(=O)O)n(C)c1C(=O)c1ccc(Cl)cc1 [Zomepirac sodium salt] showed a glomerular width of 0.811 ± 0.033.
Compound Nc1ccccc1S(N)(=O)=O [2-Aminobenzenesulfonamide] has a glomerular width of 1.02 ± 0.072.
In the case of CN1CCC(OC(c2ccccc2)c2ccccc2)CC1 [Diphenylpyraline hydrochloride], the glomerular width is reported as 1.07 ± 0.053.
CCCCC[C@H](O)/C=C/[C@@H]1[C@@H](C/C=C\CCCC(=O)O)[C@@H](O)C[C@H]1O [Dinoprost trometamol] gave a glomerular width of 1.01 ± 0.064.
Compound O=C1C(CC[S+]([O-])c2ccccc2)C(=O)N(c2ccccc2)N1c1ccccc1 (configuration not stated) [Sulfinpyrazone] has a glomerular width of 1.02 ± 0.03.
With C#C[C@]1(O)CC[C@H]2[C@@H]3CCc4cc(O)ccc4[C@H]3CC[C@@]21C [Ethinylestradiol] the glomerular width was 0.823 ± 0.015.
With Cc1c(N)c(=O)n(-c2ccccc2)n1C [Ampyrone] the glomerular width was 1.01 ± 0.031.
C[C@H](CS)C(=O)N1CCC[C@H]1C(=O)O [Captopril] was tested, and the glomerular width was 1.01 ± 0.042.
Cc1onc(-c2ccccc2Cl)c1C(=O)N[C@@H]1C(=O)N2[C@@H]1SC(C)(C)[C@@H]2C(=O)O [Cloxacillin sodium salt] showed a glomerular width of 1.172 ± 0.0081.
Compound O=C1CN2Cc3c(ccc(Cl)c3Cl)N=C2N1 [Anagrelide] has a glomerular width of 0.932 ± 0.098.
With CCn1cc(C(=O)O)c(=O)c2cc(F)c(N3CCNCC3)nc21 [Enoxacin] the glomerular width was 0.9596 ± 0.0034.
NS(=O)(=O)c1cc2c(cc1Cl)NC(CC1CCCC1)NS2(=O)=O (configuration not stated) [Cyclopenthiazide] gave a glomerular width of 0.935 ± 0.03.
For CC(=O)S[C@@H]1CC2=CC(=O)CC[C@]2(C)[C@H]2CC[C@@]3(C)[C@@H](CC[C@@]34CCC(=O)O4)[C@H]12 [Spironolactone], the glomerular width was 0.912 ± 0.011.
Compound NC[C@@H]1O[C@@H](O[C@H]2[C@H](O)[C@@H](O[C@H]3O[C@H](CO)[C@@H](O)[C@H](N)[C@H]3O)[C@H](N)C[C@@H]2N)[C@@H](O)[C@H](O)[C@H]1O [Kanamycin A sulfate] has a glomerular width of 1.01 ± 0.046.
COC1=CC(=O)C[C@@H](C)[C@]12Oc1c(Cl)c(OC)cc(OC)c1C2=O [Griseofulvin] gave a glomerular width of 1 ± 0.023.
Compound Cc1c(-c2ccccc2)oc2c(C(=O)OCCN3CCCCC3)cccc2c1=O [Flavoxate hydrochloride] has a glomerular width of 1.08 ± 0.037.
In the case of CC(C)N1CCN(c2ccc(OCC3COC(Cn4cncn4)(c4ccc(Cl)cc4Cl)O3)cc2)CC1 (configuration not stated) [Terconazole], the glomerular width is reported as 1.0642 ± 0.00066.
CN(C)CCN(Cc1cccs1)c1ccccn1 [Methapyrilene hydrochloride] showed a glomerular width of 0.99 ± 0.077.
NC12CC3CC(CC(C3)C1)C2 [Adamantamine fumarate] gave a glomerular width of 1.07 ± 0.033.
O=C(NCCN1CCOCC1)c1ccc(Cl)cc1 [Moclobemide] gave a glomerular width of 1.01 ± 0.088.
In the case of CCCCC1C(=O)N(c2ccccc2)N(c2ccccc2)C1=O [Phenylbutazone], the glomerular width is reported as 0.552 ± 0.0084.
Compound CC(C)NCC(O)c1ccc(O)c(O)c1 (single isomer, unassigned; (+)) [(+)-Isoproterenol (+)-bitartrate salt] has a glomerular width of 1.03 ± 0.023.
With CCCCCNC(=N)N/N=C/c1c[nH]c2ccc(OC)cc12 [Tegaserod maleate] the glomerular width was 0.997 ± 0.032.
C[C@H]1C[C@H]2[C@@H]3CCC4=CC(=O)C=C[C@]4(C)[C@@]3(F)[C@@H](O)C[C@]2(C)[C@@]1(O)C(=O)CO [Betamethasone] was tested, and the glomerular width was 1.17 ± 0.088.
Cc1c(O)c(=O)n(-c2ccccc2)n1C [Antipyrine, 4-hydroxy] showed a glomerular width of 0.951 ± 0.064.
Work on NS(=O)(=O)c1cc(Cl)c(Cl)c(S(N)(=O)=O)c1 [Dichlorphenamide] yielded a glomerular width of 1.15 ± 0.06.
Compound C#CCN(C)CCCOc1ccc(Cl)cc1Cl [Clorgyline hydrochloride] has a glomerular width of 1.05 ± 0.029.
